# Results: the supplement of paper PMC6763611
# Tested on: Plasmodium falciparum NF54
# Assay: growth inhibition relative to untreated control; higher = more inhibition
# Conditions: 72 h
# How it was run: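 P. falciparum NF54 ring stages (1% hematocrit, 1% parasitemia, 100 μL/well in 96-well half-area dark plates) were exposed for 72 h at 37 °C to single 5 μM or 1 μM doses of Pathogen Box compounds. The medium was minimal RPMI or minimal RPMI plus chorismate end-products (2.2 μM folate, 7.3 μM pABA, 7.3 μM pHBA, 111 μM tyrosine, 90 μM phenylalanine, tryptophan). Growth inhibition was read by SYBR Green, normalised to untreated controls, with uninfected erythrocytes as background.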
# [1] = 1 µM, MM + chorismate end-products (CM screening medium)
# [2] = 5 µM, MM + chorismate end-products (CM screening medium)
Structure (SMILES),growth inhibition [1] [%],"growth inhibition (1 µM, minimal medium (MM)) [%]",growth inhibition [2] [%],"growth inhibition (5 µM, minimal medium (MM)) [%]"
CCOC(=O)c1c(NC(=O)c2c(F)c(F)c(F)c(F)c2F)sc(C(N)=O)c1C,28.3,< 0,14.8,13.1
CCN(CC)S(=O)(=O)c1ccc(Cl)c(C(=O)Nc2ccc3nc(C)sc3c2)c1,98.3,96.2,91.3,94.1
CN1CCC(c2cc(-c3ccncc3)c(-c3ccc(F)cc3)[nH]2)CC1,72.9,72.7,92.6,92.2
Clc1ccc(CCNc2cc(-c3ccccc3)nc3ncnn23)cc1,< 0,0.487,5.05,< 0
OC[C@H]1O[C@@H](n2c3ccc(Cl)cc3c3c(-c4cc5ccccc5o4)ncnc32)C(O)[C@H]1O (some centres undefined),1.89,13.6,63.8,30
CC1CCCN(C(=O)C(C)Nc2cc(Cl)ccc2N2CCOCC2)C1 (centres undefined),90.5,94.3,91,94.9
CCCCCCCCCCCCCCCCOP(=O)([O-])OCC[N+](C)(C)C,35.9,19,3.26,8.75
CC1COC2(CCN(c3nc(=O)c4cc(C(F)(F)F)cc([N+](=O)[O-])c4s3)CC2)O1 (centres undefined),6.95,12.6,14.7,< 0
COc1cccc2c(C)nc(N=C(N)N)nc12,70.2,71.3,92.4,89.2
Clc1ccc(-n2cc(COc3ccnc4ccccc34)nn2)cc1,4.03,< 0,32.4,16
FC(F)(F)c1ccc(N(c2cccnc2)C2CCN(c3ccc(C(F)(F)F)cn3)CC2)cc1,60.2,38.4,93.8,90.5
O=C1N(Cc2cc3ccccc3s2)CC2CN(Cc3ccccc3)CCN12 (centres undefined),97.5,98,96.5,94.8
Nc1ncc(Br)cc1-c1nc2cc(Cl)cnc2[nH]1,61.7,< 0,67.3,89.1
CC(C)C(NC(=O)Cc1cccc2ccccc12)C(=O)Nc1cccc(C#N)c1 (centres undefined),89.9,86.3,79.3,91
COc1ccc(C2(C(=O)Nc3ccc(Br)cc3)CCCC2)cc1,15.3,2.06,< 0,2.98
CC(C)(C)C(=O)N(CCCCCCN1C[C@H](O)[C@@H](O)[C@H](O)[C@H]1CO)C1CCCCCC1,28.4,< 0,< 0,< 0
CN(C(=O)c1cc2c(-c3cncnc3)cccc2[nH]1)c1ccccc1,48.7,56.4,96,94.3
COc1ccc(-c2cc(NC(=O)c3ccc(F)cc3Cl)ccc2OC)cc1,8.71,13.2,< 0,< 0

Structure (SMILES),growth inhibition [1] [%],"growth inhibition (1 µM, minimal medium (MM)) [%]",growth inhibition [2] [%],"growth inhibition (5 µM, minimal medium (MM)) [%]"
CCOc1ccc(OCC(=O)Nc2cc(C)cc(C)c2)cc1,24.6,< 0,32.1,< 0
Cc1cc(C)n(-c2ccc(NC(=O)C3CCN(Cc4cnc(C)s4)CC3)cc2)n1,31,27.5,43.6,10.6
Cc1cc(NCC(C)C)c2[nH]nc(-c3ccccc3)c2n1,89.6,94.3,99.7,87.9
Cc1cc(NCCc2ccccc2)nc(NC(=N)Nc2ccc(Cl)cc2)n1,97.8,97.7,86.2,93.7
CC1(C)Cc2c(c(N3CCOCC3)nc3snc(Br)c23)CO1,79.2,74.4,53.9,19.1
C[C@H](C(N)=O)N1CCCC[C@@H]1c1ccc(OCc2cccc(F)c2)cc1,45.1,< 0,14.2,15.9
N#Cc1ccc(-c2ccc(OCC(N)=O)cc2)cc1,< 0,6.45,< 0,< 0
Nc1ncnc2c1c(-c1cnc3ccccc3c1)nn2CC1CCNCC1,22.7,5.9,< 0,16.8
O=C(NC1CC1)c1ccc(N2CCOc3ccc(Cl)cc32)s1,91,82.1,95.1,91.5
c1cncc(NCc2ccc(-c3cc4ccncc4cc3OC3CCNCC3)s2)c1,98.6,98,> 100,84.2
CCc1ccccc1-n1c(C)cn2c3c(=O)n(C(C(=O)OC)C(C)C)c(=O)n(C)c3nc12 (centres undefined),72.6,83,84.3,87.9
FC(F)(F)c1cc(NCCc2ccccc2)nc(-c2ccccn2)n1,37.2,0.647,0.0785,< 0
Cc1cccc(Cn2ccc(NC(=O)c3ccc4c(c3)OCO4)n2)c1,18.2,6.8,12.8,17.9
COc1cc(C2=NCCN2)ccc1-n1cc(-c2cccc(C3=NCCN3)c2)nn1,51.9,55,66.5,19.2
O=C(C1CCN(c2cc(-n3cccc3)ncn2)CC1)N1CCc2ccccc2C1,11.5,5.57,4.91,3.34
O=C(NCc1nnc2n1CCCCC2)c1ccc(-c2ccc(F)cc2)o1,< 0,< 0,< 0,< 0
CC1CCCCN1C(=O)NCCc1coc(-c2ccc(F)cc2)n1 (centres undefined),< 0,8.79,< 0,< 0
O=C(C1CCCCC1)N1CC(=O)N2CCc3ccccc3C2C1 (centres undefined),< 0,15.5,0.306,< 0
